Sampled rows, rich in hits. Any-hit rate of the full collection: about 4.4%.
PfHsp90 yeast 2 = growth inhibition of PfHsp90-expressing yeast, primary screen, antimalarial PfHsp90 inhibitor project, S. cerevisiae, BacTiter-Glo luminescence, single point, set 2; BacTiter-Glo ATP, 48 h; yeast lacking PDR1 and PDR3 efflux regulators; AID 504621, 2011; 310,000 compounds, 0.32% hits; inhibition, % at 9.4 µM;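 active means every replicate shows inhibition above about 80%, whatever the replicate mean, limit read from the data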;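 further: 0% = DMSO neutral controls and 100% = 20 µM radicicol positive controls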
tim23-1 inh = growth inhibitors of tim23-1 mutant yeast, primary screen, luminescence, uHTS; S. cerevisiae tim23-1 growth, BacTiter-Glo luminescence, 24 h; inhibition, % at 20 µM; 330,000 compounds, 1.3% hits; AID 463212, 2010;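 active means growth inhibition of the mutant yeast at or above 50%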;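 further: temperature-sensitive mutant grown at 25 °C; plate controls were DMSO-treated mutant yeast for no effect and medium wells lacking yeast for full effect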
tim10-1 inh = growth inhibitors of tim10-1 mutant yeast, primary screen, luminescence, uHTS; 330,000 compounds, 2.2% hits; S. cerevisiae tim10-1 ts strain growth, BacTiter-Glo, 24 h; inhibition, % at 20 µM;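 active means inhibition of at least 40%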;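 further: mutant grown at 25 °C; 0% = DMSO wells with yeast and 100% = wells holding no yeast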
Mot1-301 SUMO = yeast Mot1-301 growth rescue at high temperature, primary screen, SUMOylation pathway inhibitor project, S. cerevisiae, ATP luminescence, 38.5C; S. cerevisiae Mot1-301 growth rescue; percent above DMSO median, 100 means doubled; growth rescue, % at 18.8 µM; 320,000 compounds, 1% hits; AID 2716, 2010;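 active means every valid replicate shows activation above 250% relative to neutral control wells; inactive means the rest, any valid replicate at or below 250%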;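 further: OY570 slx delta 5 strain wells were the positive control but not used for scaling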
TIM10 inh = growth inhibitors of isogenic TIM10 control yeast, primary screen, counter-screen for tim10-1 yeast inhibitor project, luminescence, uHTS. S. cerevisiae TIM10 strain growth, BacTiter-Glo luminescence, 24 h. inhibition, % at 10 µM. 330,000 compounds, 1.4% hits;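 active means inhibition of 40% or more at the single tested concentration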;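 further: wild-type TIM10 isogenic control strain grown at permissive 25 °C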
Mot1 SUMO dose = growth restoration of Mot1-301 yeast on galactose, dose response, SUMO pathway inhibitor project, whole organism, S. cerevisiae, ATP luminescence, cherry-picked samples; shares compounds with Mot1-301 SUMO; S. cerevisiae Mot1-301 galactose growth, 24 h; -100 = growth of slx-deleted rescue strain; growth activity, percent, % at 42 µM; 2,300 tested, under 10 active; AID 493004, 2010;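 active means Signal drops as the depositor expects, and the fitted half-maximal dose is no more than ten times the top valid tested dose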;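 further: more negative values mean stronger growth rescue toward the control strain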
Active calls of the source: *.

How did Cc1cc(C)n2c(SCC(=O)NC3CCCCC3C)nnc2n1 (centres undefined) do in these assays?
PfHsp90 yeast 2: 20.1; tim23-1 inh: 7.5; tim10-1 inh: 11.7; Mot1-301 SUMO: 7.5; TIM10 inh: 5.9

What do the screens show for `Cn1c(SCC(=O)Nc2ccc(N3CCOCC3)c(Cl)c2)nnc1-c1ccccc1`?
tim23-1 inh: -0.7; tim10-1 inh: -2.2; Mot1-301 SUMO: 691.6*; TIM10 inh: 2.2; Mot1 SUMO dose: 0.3

Results for CCCCC(=O)Nc1nnc(/C=C/c2ccc(OC)cc2)s1 ?
PfHsp90 yeast 2: -21.8; tim23-1 inh: 17.3; tim10-1 inh: 17.8; Mot1-301 SUMO: 713.9*; TIM10 inh: -4.8; Mot1 SUMO dose: 0.0

What do the screens show for `CC(C)C(=O)Nc1ccc(NC(=S)NC(=O)c2ccccc2F)cc1`?
PfHsp90 yeast 2: -19.1; tim23-1 inh: 13.5; tim10-1 inh: 0.6; Mot1-301 SUMO: 494.6*; TIM10 inh: -9.9; Mot1 SUMO dose: 0.1

How did CC(C)=CCc1c(O)ccc2c1OC(c1ccc(O)c(O)c1)CC2=O (centres undefined) do in these assays?
PfHsp90 yeast 2: -2.6; tim23-1 inh: 8.6; tim10-1 inh: 1.2; Mot1-301 SUMO: 14.3; TIM10 inh: 1.7

What do the screens show for `Oc1ccc(Br)cc1-c1cc(-c2ccc(Cl)cc2)n[nH]1`?
PfHsp90 yeast 2: 10.9; tim23-1 inh: 15.2; tim10-1 inh: 36.2; Mot1-301 SUMO: -6.5; TIM10 inh: 16.0

Results for C=C(C)Cn1c(N)cc(=O)nc1SCC(=O)Nc1cccc(C(F)(F)F)c1 ?
PfHsp90 yeast 2: -0.7; tim23-1 inh: 4.6; tim10-1 inh: -3.6; Mot1-301 SUMO: 412.9*; TIM10 inh: -4.6; Mot1 SUMO dose: 0.2

Results for O=C(Nc1cnn(Cc2ccc(Cl)cc2)c1)c1ccc([N+](=O)[O-])cc1 ?
PfHsp90 yeast 2: -27.4; tim23-1 inh: 7.4; tim10-1 inh: 30.8; Mot1-301 SUMO: 390.2*; TIM10 inh: 26.7; Mot1 SUMO dose: 0.7

How did COCC(C)n1c(SCC(=O)NNC(=O)c2ccccc2)nc2ccccc2c1=O (centres undefined) do in these assays?
PfHsp90 yeast 2: -11.0; tim23-1 inh: 15.0; tim10-1 inh: 5.7; Mot1-301 SUMO: 439.2*; TIM10 inh: -8.3; Mot1 SUMO dose: -0.1

What do the screens show for `CN(C)C(=O)CCC(=O)N1CCCC(N2CCN(c3cccc(C(F)(F)F)c3)CC2)C1` (centres undefined)?
PfHsp90 yeast 2: 3.1; tim23-1 inh: -3.9; tim10-1 inh: 5.0; Mot1-301 SUMO: -12.1; TIM10 inh: -2.9

What do the screens show for `Fc1ccc2c(c1)c1n[nH]c(=S)nc1n2CCc1ccccc1`?
PfHsp90 yeast 2: -20.5; tim23-1 inh: 9.6; tim10-1 inh: 22.4; TIM10 inh: 26.6

Results for Cc1sc2nc(SCC(=O)NCCOCCO)n(C)c(=O)c2c1C ?
PfHsp90 yeast 2: 14.5; tim23-1 inh: -7.1; tim10-1 inh: -14.9; Mot1-301 SUMO: 982.5*; TIM10 inh: -5.1; Mot1 SUMO dose: 0.2

How did CN(CC(=O)NCc1cccs1)S(=O)(=O)c1cccc2nsnc12 do in these assays?
PfHsp90 yeast 2: 8.7; tim23-1 inh: -3.1; tim10-1 inh: 11.4; Mot1-301 SUMO: 435.9*; TIM10 inh: -5.6; Mot1 SUMO dose: 0.0

How did COc1ccc(NC(=O)CN(C)C(=O)c2ccc(-c3ccccc3Cl)o2)cc1 do in these assays?
tim23-1 inh: 15.9; tim10-1 inh: -12.4; Mot1-301 SUMO: 0.6; TIM10 inh: -25.4

Results for COc1ccc(-c2csc(NC(=O)CCS(=O)(=O)c3ccccc3)n2)c(OC)c1 ?
PfHsp90 yeast 2: 2.2; tim23-1 inh: 16.4; tim10-1 inh: 4.2; Mot1-301 SUMO: 454.1*; TIM10 inh: -14.6; Mot1 SUMO dose: -0.1

What do the screens show for `COc1cccc(CC(=O)NNC(=O)CN(C)S(=O)(=O)c2ccc(C)cc2)c1`?
PfHsp90 yeast 2: -8.4; tim23-1 inh: 8.0; tim10-1 inh: 0.0; Mot1-301 SUMO: -16.2; TIM10 inh: 2.9

How did O=C(CN1CCOCC1)NNC(=O)c1ccc(Cl)cc1 do in these assays?
PfHsp90 yeast 2: -3.1; tim23-1 inh: 7.4; tim10-1 inh: -1.8; Mot1-301 SUMO: -17.7; TIM10 inh: -2.1

How did O=C(CCCC(=O)OCC(=O)c1ccc(Cl)cc1)NC1CCCCC1 do in these assays?
PfHsp90 yeast 2: -18.6; tim23-1 inh: 18.4; tim10-1 inh: 27.6; Mot1-301 SUMO: 9.6; TIM10 inh: 12.0

Results for NCCCCCNC(=O)c1[nH]cnc1C(=O)N[C@@H](Cc1ccccc1)C(=O)OCc1ccccc1 ?
PfHsp90 yeast 2: 11.5; tim23-1 inh: 13.0; tim10-1 inh: 11.8; Mot1-301 SUMO: -18.6; TIM10 inh: -2.2

Results for CC1CCCC(NC(=O)C2CCN(C(=O)Nc3ccccc3)CC2)C1C (centres undefined) ?
tim23-1 inh: 2.2; tim10-1 inh: 7.2; Mot1-301 SUMO: -7.2; TIM10 inh: 8.3

How did O=C(NCc1cc(C(F)(F)F)ccc1Cl)c1cccc2c1C(=O)c1ccc(Cl)cc1S2(=O)=O do in these assays?
tim23-1 inh: 11.9; tim10-1 inh: -1.3; Mot1-301 SUMO: -0.5; TIM10 inh: -6.1

What do the screens show for `COc1ccccc1NC(=O)CN(c1ccc(C)cc1)S(=O)(=O)c1c(C)n[nH]c1C`?
PfHsp90 yeast 2: -2.1; tim23-1 inh: -3.4; tim10-1 inh: 19.3; Mot1-301 SUMO: 981.5*; TIM10 inh: 12.2; Mot1 SUMO dose: 0.6

Results for CCc1nc2ccccc2c(C(=O)Oc2cccc3cccnc23)c1C ?
PfHsp90 yeast 2: -19.4; tim23-1 inh: 1.7; tim10-1 inh: 23.1; TIM10 inh: 28.8

How did COc1ccc2[nH]c(C(=O)N/N=C/c3ccccc3OC)cc2c1 do in these assays?
PfHsp90 yeast 2: 0.2; tim23-1 inh: 41.5; tim10-1 inh: 12.8; Mot1-301 SUMO: 502.9*; TIM10 inh: -0.9; Mot1 SUMO dose: 0.5

How did Cc1cc(C)n(-c2nc(-c3ccccc3)cs2)n1 do in these assays?
PfHsp90 yeast 2: -9.7; tim23-1 inh: -3.7; tim10-1 inh: 21.4; Mot1-301 SUMO: -5.5; TIM10 inh: -0.3

What do the screens show for `Cc1cc(C)n(-c2nc(-c3cccc(Cl)c3)cs2)n1`?
PfHsp90 yeast 2: 16.9; tim23-1 inh: 19.4; tim10-1 inh: -7.1; Mot1-301 SUMO: 434.2*; TIM10 inh: -13.3; Mot1 SUMO dose: 0.5

From PubChem
